Screening results as filed in PubChem BioAssay.
HSF1 inhib – HSF1 inhibition. NIH3T3-HGL HSE-luciferase, MG132-induced, luminescence 8 h; stronger effect = lower value. activity change, negative = inhibition, % at 7.5 µM (by protocol). hit rate 0.77% among 300,000;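 active means more than half of replicate wells show activity change below -50%, luminescence cut by over half; inconclusive means some wells, but at most half, below -50%; inactive means no replicate well below -50%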;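 further: luciferase reports HSF-1 transcriptional activity via heat shock element; 0% = median of DMSO wells and -100% = zero luminescence signal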
HSF-1 act – increases HSF-1 driven luciferase reporter signal; NIH3T3-HGL HSF-1 luciferase reporter, MG132, 8 h; 100% = twice DMSO control signal; activation, % at 9 µM; hit rate 1.7% among 300,000;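 active means mean replicate activation of at least 50% with a set share of replicates each reaching 50%; inconclusive means only one of those two conditions met; inactive means mean below 50% and too few replicates reaching it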;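 further: 0% = median of the neutral control wells and 100% = twice that signal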
MITF TRPM1 HTS – activators of MITF-driven TRPM1 promoter activity in SK-MEL-5 cells | SK-MEL-5 TRPM1-promoter luciferase, 24 h; % of positive control, neutral wells = 0 | activation, % at 12.5 µM | hit rate 0.75% among 300,000;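 active means mean activation of at least 80% with every replicate also reaching 80%; inconclusive means mean reaches 80% but some replicate falls short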;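 further: 0% = neutral control wells and 100% = parthenolide positive control wells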
esBAF inh – SWI/SNF esBAF complex inhibition; reporter increase, % at 12.5 µM; mouse ES cells, Bmi1-luciferase knock-in reporter, 24 h; 100% = twice the neutral-well signal; hit rate 2% among 350,000; AID 602393; in the data active means activation above about 40%; inconclusive means no clear call, values can overlap the other calls;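 further: 0% = median of the plate's neutral control wells and 100% = double that signal; a rise in the Bmi1 reporter signal indicates esBAF inhibition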
Wnt act – activators of Wnt/beta-catenin signaling | activation, % at 9.35 µM | AID 743398 | hit rate 1.2% among 300,000 | Wnt/beta-catenin reporter cell assay, activator, plate reader; in the data active means activation above about 30%, passing the limit was not always enough; inconclusive means no clear call, values can overlap the other calls;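 further: 0% = neutral control wells and 100% = positive control wells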
Numbers without * were called inactive; ? = inconclusive; / = not tested or not shown. Sampled rows, rich in hits. Any-hit rate of the full collection: about 3.9%.

SMILES	HSF1 inhib	HSF-1 act	MITF TRPM1 HTS	esBAF inh	Wnt act
CN1CCN(c2ccc(-c3cccc(NC(=O)COc4ccc(Cl)cc4)c3)nn2)CC1	-7	-19	67	2	-3
Cc1ccccc1-n1c(-c2ccc(Cl)cc2)cnc1SCC(=O)NC1CCS(=O)(=O)C1 (stereo unspecified)	14	70*	5	/	/
CCCCNC(=O)c1ccc(Cn2c(=S)[nH]c3c([nH]c4ccc(OC)cc43)c2=O)cc1	-71*	-71	2	/	-38
O=C(CSc1n[nH]c(=O)n1Cc1ccco1)c1ccc2c(c1)OCCO2	-1	4	28	-7	15
N/C(=N\N=C\c1ccc(O)cc1)c1nonc1N	12	16	65	/	49*
c1cncc(-c2nc(-c3cccs3)cs2)c1	13	-7	22	22	0
Cn1cccc1/C=N/NC(=O)c1cccs1	5	19	78	37	16
CC[C@H](C)NC(=O)c1ccc(Cn2c(=S)[nH]c3c([nH]c4ccc(OC)cc43)c2=O)cc1	-58*	-58	16	/	-2
O=C(CSc1nnnn1-c1ccccc1)Nc1ccccc1	-1	2	3	2	-1
C[C@@H]1CN([C@H](C)CO)C(=O)c2cccc(NC(=O)c3ccc(-c4nccs4)cc3)c2O[C@H]1CN(C)S(=O)(=O)c1cn(C)cn1	/	/	/	4	/
CCOc1ccc(CNC(=O)c2ccc3c(c2)N(CC)CCS3)cc1	34	55*	-8	-2	0
CC(C)NC(=O)N(O)C1N(C(C)C)C(=O)N(Cc2ccc3c(c2)OCO3)C1(C)C (stereo unspecified)	-1	-13	-8	3	-2
CCN1CCSc2ccc(C(=O)NCc3cc(Br)ccc3OC)cc21	0	-24	/	-3	-2
CC(C)(C)OC(=O)N1CCC(C(=O)Nc2ccc3c(c2)CCC3)CC1	/	/	?	75*	27
COc1ccc(-c2nsc3c(N4CCCCC4)ncnc23)cc1	-80*	-83	/	-77	-22
CCOC(=O)C1=C(C)N=c2s/c(=C/c3ccc(OCC(=O)O)c(OC)c3)c(=O)n2C1c1ccc(Cl)cc1 (stereo unspecified)	4	21	/	/	0
CC(C)c1ccc(NC(=O)N(CCc2nc3ccccc3[nH]2)C2CCCC2)cc1	-61*	-60	/	29	7
COc1ccc(C(=O)/C(=C\c2ccco2)N2C=CC=CC2=C(C#N)C#N)cc1	41	?	-96	2	-9
COc1cccc(C(=O)Nc2ccc3c(c2)C(=O)N(C)[C@H]2CC[C@H](CC(=O)NCC(F)(F)F)O[C@H]2CO3)c1	/	/	/	3	/
COc1ccc(C(=O)/C=C2\Sc3ccccc3N2C)cc1	22	56*	8	/	13
C[C@H]1CN([C@@H](C)CO)S(=O)(=O)c2ccc(-c3ccc(C(=O)N(C)C)cc3)cc2O[C@H]1CN(C)C(=O)Nc1ccccc1F	/	/	/	4	/
CN(C(=O)CSc1ccc2c(c1)OCCO2)c1ccccc1	/	/	76	60*	27
CN(C(=O)c1cc(-c2ccc3c(c2)OCO3)on1)c1ccccc1	8	13	101*	68*	14
COc1ccc(/C=C/C(=O)c2ccc(O)cc2)cc1CN1CCOCC1	23	35	-16	/	/
CCS(=O)(=O)Nc1ccc2c(c1)C(=O)N(C)C[C@H](OC)[C@H](C)CN(C(C)=O)[C@H](C)CO2	/	/	/	-2	/
SMILES	HSF1 inhib	HSF-1 act	MITF TRPM1 HTS	esBAF inh	Wnt act
COc1ccc(C)cc1NCc1cc(=O)oc2cc(-c3ccccc3)c(O)cc12	-1	-3	34	62*	/
Cc1ccc(NC(=O)C(=Cc2ccc(C(=O)O)cc2)C(=O)Nc2ccc(C)cc2C)c(C)c1	470	555*	-44	20	/
COC(=O)c1cccc(NC(=O)c2cccc(OC)c2)c1	/	/	53	61*	28
CS(=O)(=O)c1ccc2nc(NC(=O)c3ccco3)sc2c1	16	14	22	-6	17
N#Cc1ccc(C(=O)N2CCCCC2c2cc(C(=O)Nc3cccc(C#N)c3)no2)cc1 (stereo unspecified)	/	/	/	0	36*
CC1CCCN(C(=O)c2ccc(-c3ccccc3Cl)o2)C1 (stereo unspecified)	31	58*	140*	77*	34*
COc1ccc(N2C(=S)NC3N2C(=S)NC3(C)c2ccccc2)cc1 (stereo unspecified)	9	34	34	/	65*
CC(C)NC(=O)N(C)C[C@H]1Oc2ccc(NC(=O)Nc3ccc4c(c3)OCO4)cc2CC(=O)N([C@H](C)CO)C[C@H]1C	/	/	/	4	/
CCC(=O)N1CC[C@@H]2[C@H]1c1cc(C#Cc3ccccc3)ccc1N[C@@H]2CO	/	/	/	0	/
Cc1cc(SC#N)cc(C)c1NC(=O)CCl	126	136*	-35	/	6
C[C@H]1CN([C@@H](C)CO)C(=O)c2cc(NC(=O)CCN3CCOCC3)ccc2O[C@@H]1CN(C)S(=O)(=O)c1cccs1	/	/	/	-1	/
Cc1ccc(S(=O)(=O)Nc2cccc(-c3ccc(N4CCCCCC4)nn3)c2)c(C)c1	-1	0	53	70*	-1
CSc1nc2c(cnn2-c2ccccc2)c(=O)n1N	10	2	59	48*	/
Fc1ccccc1CSc1ccc(-c2ccco2)nn1	/	/	95*	/	11
C[C@@H]1CN([C@@H](C)CO)C(=O)c2cc(NC(=O)c3ccncc3)ccc2O[C@@H]1CN(C)C(=O)Nc1ccc(C(F)(F)F)cc1	/	/	/	0	/
C[C@H]1CN([C@@H](C)CO)C(=O)Cc2cc(NC(=O)CCN3CCOCC3)ccc2O[C@H]1CN(C)Cc1ccccc1	/	/	/	0	/
O=C(CSc1nccn(-c2ccc(F)c(F)c2)c1=O)NC1CCCC1	23	62*	5	3	1
Cc1cccc(C)c1Nc1nnc(SCc2cc([N+](=O)[O-])cc3c2OCOC3)s1	58	99*	-1	8	-2
CC(C)(C)c1[nH]nc2c1C(c1ccsc1)C(C#N)=C(N)O2 (stereo unspecified)	5	12	2	/	-7
CCOc1cc(/C=N/O)cc(Br)c1OCC	5	8	-8	-9	-5
COc1cccc(NC=C2C(=O)OC3(CCCCC3)OC2=O)c1	28	59*	/	-5	1
CCCNC(=O)Nc1ccc2c(c1)OC[C@H](C)N(C(=O)C1CCC1)C[C@@H](C)[C@H](OC)CN(C)C2=O	/	/	/	1	/
O=C(O)C(Oc1ccc2c(c1)oc(=O)c1ccccc12)c1ccccc1 (stereo unspecified)	0	15	/	3	1
O=C(NCc1ccccc1Cl)C1CCN(S(=O)(=O)N2CCCC2)CC1	-69*	-75	-8	-2	-3
CCc1ccc(OCC(=O)NNC(=O)c2nn(CC)c(=O)c3ccccc23)cc1	-7	-1	-6	/	1
SMILES	HSF1 inhib	HSF-1 act	MITF TRPM1 HTS	esBAF inh	Wnt act
Cc1ccc(OCCN2C(=O)c3ccccc3C2=O)cc1	21	28	13	9	/
COc1ccc(-c2cc(C(=O)NC(C)C)no2)cc1	8	24	105*	/	/
Cc1cc(/C=C(/C#N)c2cccc(Cl)c2)c(C)n1C	32	67*	7	/	3
COc1ccc(C(C#N)=Cc2ccc(N(C)CCC#N)cc2)cc1	/	/	/	77*	31*
COc1ccc(C(=O)Nc2cc(=O)n(C)c(=O)n2C)cc1	-2	2	6	/	-1
COc1ccc(N=NC2=C(O)CC(C)(C)CC2=O)cc1	45	58*	69	1	26
OC1CCC2CN3CCc4c([nH]c5ccccc45)C3CC2C1 (stereo unspecified)	/	/	/	62*	-2
